Experimental data: PubChem BioAssay (Tox21)
Inconclusive results are not listed. Activity calls are given as the source filed them. Calls follow the shape of the full dose curve.

Key:
[1] = target: Acetylcholinesterase (Homo sapiens) (UniProt P22303); assay: Acetylcholinesterase (AChE) small molecule antagonists: colormetric cell-based qHTS assay (AID 1347395); conditions: SH-SY5Y cells AChE activity, colorimetric (Ellman); series mostly up to 115 µM; also: nearly all actives have a fitted effect of over 30% in size; also: potency is read from the fitted curve at half-maximal effect
Sequence of Acetylcholinesterase (Homo sapiens) (P22303 whole entry, looked up): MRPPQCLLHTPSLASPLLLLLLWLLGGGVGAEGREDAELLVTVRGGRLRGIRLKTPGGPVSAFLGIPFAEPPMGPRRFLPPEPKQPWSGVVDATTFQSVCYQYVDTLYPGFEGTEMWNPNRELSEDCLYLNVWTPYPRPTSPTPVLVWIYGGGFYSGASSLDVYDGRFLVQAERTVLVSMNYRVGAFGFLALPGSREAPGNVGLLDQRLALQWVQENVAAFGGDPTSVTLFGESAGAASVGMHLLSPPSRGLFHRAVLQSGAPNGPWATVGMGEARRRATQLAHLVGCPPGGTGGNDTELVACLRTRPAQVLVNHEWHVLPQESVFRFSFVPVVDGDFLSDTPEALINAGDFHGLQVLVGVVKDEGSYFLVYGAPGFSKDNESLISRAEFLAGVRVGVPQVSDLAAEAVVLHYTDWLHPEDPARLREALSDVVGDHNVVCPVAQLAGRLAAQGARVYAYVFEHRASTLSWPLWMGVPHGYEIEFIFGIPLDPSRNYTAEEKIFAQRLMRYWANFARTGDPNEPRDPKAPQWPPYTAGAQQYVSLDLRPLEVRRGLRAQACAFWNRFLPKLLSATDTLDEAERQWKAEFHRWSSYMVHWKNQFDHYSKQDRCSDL
Procedure, shortened: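 SH-SY5Y cells; cpd 30 min 37 C; + DTNB/acetylthiocholine, 90 min 37 C; colorimetric thiocholine read; qHTS.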

[2] = target: Acetylcholinesterase (Homo sapiens) (UniProt P22303); assay: Acetylcholinesterase (AChE) small molecule antagonists: enzyme-based qHTS assay (AID 1347397); conditions: Potency: AChE enzyme activity inhibition; outcome: AChE enzyme activity inhibition; series mostly up to 115 µM; also: nearly all actives have a fitted effect of over 55% in size; also: potency is read from the fitted curve at half-maximal effect
Procedure, shortened: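 Colorimetric DTNB read-out of thiocholine released from acetylthiocholine by recombinant human AChE (50 mU/mL as dispensed). Compounds were preincubated 30 min at RT before substrate/DTNB addition, with a 10 min RT reaction.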

[3] = target: Acetylcholinesterase (Homo sapiens) (UniProt P22303); assay: Acetylcholinesterase (AChE) small molecule antagonists: fluorescence cell-based qHTS assay (AID 1347398); conditions: SH-SY5Y cells; Potency: AChE activity; outcome: AChE activity; series mostly up to 115 µM; also: nearly all actives have a fitted effect of over 50% in size; also: potency is read from the fitted curve at half-maximal effect
Procedure, shortened: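 SH-SY5Y, 2,000 cells/well, attached overnight; cmpd 30 min 37 C; acetylthiocholine/Thiolite Green cocktail 40 min RT; fluorescence Ex/Em 490/520 nm.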

[4] = target: Acetylcholinesterase (Homo sapiens) (UniProt P22303); assay: Acetylcholinesterase (AChE) small molecule antagonists: enzyme-based qHTS assay with human liver microsomes (AID 1347399); conditions: Potency: qHTS inhibition; outcome: qHTS inhibition; series mostly up to 115 µM; also: nearly all actives have a fitted effect of over 60% in size
Procedure, shortened: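 Recombinant human AChE (50 mU/mL in the enzyme mix) and human liver microsomes (0.25 mg/mL final) were preincubated with compound and NADPH (0.25 mg/mL final) for 30 min at 37 C. Acetylthiocholine/DTNB was then added; thiocholine was read colorimetrically after 10 min at room temperature.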
% is scaled to controls: 0 for no effect and ±100 for the full control effect.

CCCCCCCC/C=C\CCCCCCCC(=O)OCCCC
inactive: activity, negative = inhibition [1] 0.807% [at 23.6 µM] | activity change, negative = inhibition [2] 0.806% [at 23.6 µM] | activity change, negative = inhibition [3] -0.0934% [at 23.8 µM] | activity change, negative = inhibition [4] 0.083% [at 23.6 µM]

COc1ccc(-c2coc3cc(O)ccc3c2=O)cc1
inactive: Potency [1] | Potency [2] | Potency [3] | Potency [4]

COc1ccccc1OCC(O)CN1CCN(CC(=O)Nc2c(C)cccc2C)CC1 (stereo not drawn)
inactive: Potency [1] | Potency [2] | Potency [3] | Potency [4]

Nc1ncnc2c1ncn2[C@H]1CC[C@@H](CO)O1
inactive: Potency [1] | Potency [2] | Potency [3] | Potency [4]

CCC1=C(C)CN(C(=O)NCCc2ccc(S(=O)(=O)NC(=O)NC3CCC(C)CC3)cc2)C1=O (stereo not drawn)
inactive: Potency [1] | Potency [2] | Potency [3] | Potency [4]

CC=O
active: Potency [1] 41.8 µM | Potency [2] 74.3 µM | Potency [3] 26.4 µM
inactive: Potency [4]

CN(C)C(=O)Nc1ccccc1
inactive: Potency [1] | Potency [2] | Potency [3] | Potency [4]

COc1ccc2[nH]c(S(=O)Cc3ncc(C)c(OC)c3C)nc2n1 (stereo not drawn)
inactive: Potency [1] | Potency [2] | Potency [3] | Potency [4]

CC(=O)OCCc1ccccc1
inactive: Potency [1] | Potency [2] | Potency [3] | Potency [4]

CCCCCCCCCC#N
inactive: Potency [1] | Potency [2] | Potency [3] | Potency [4]

COc1cccc([C@H](O)C2CCN(CCc3ccc(F)cc3)CC2)c1OC
inactive: Potency [1] | Potency [2] | Potency [3] | Potency [4]

CCOC(=O)CC(C)C
inactive: Potency [1] | Potency [2] | Potency [3] | Potency [4]

CC(=O)CC(=O)Nc1ccc2[nH]c(=O)[nH]c2c1
inactive: Potency [1] | Potency [2] | Potency [3] | Potency [4]

CCCCOCC
inactive: Potency [1] | Potency [2] | Potency [3] | Potency [4]

CN(C)c1ccc(N=Nc2ccccc2C(=O)O)cc1
inactive: Potency [1] | Potency [2] | Potency [3] | Potency [4]

O=C(O)c1ccc(O)c(O)c1
inactive: Potency [1] | Potency [2] | Potency [3] | Potency [4]

C=CC(=O)OCCOCC(CC)(COCCOC(=O)C=C)COCCOC(=O)C=C
inactive: Potency [1] | Potency [2] | Potency [3] | Potency [4]

CCc1c(Br)c(Br)c(Br)c(Br)c1Br
inactive: Potency [1] | Potency [2] | Potency [3] | Potency [4]

Cc1c(C)c2c(c(C)c1OC(=O)CCC(=O)O)CC[C@@](C)(CCC[C@H](C)CCC[C@H](C)CCCC(C)C)O2
inactive: Potency [1] | Potency [2] | Potency [3] | Potency [4]

COc1c2occc2c(OC)c2c(=O)cc(C)oc12
inactive: Potency [1] | Potency [2] | Potency [3] | Potency [4]

CN(C1CCCCC1)S(=O)(=O)c1ccccc1N
inactive: Potency [1] | Potency [2] | Potency [3] | Potency [4]

O=CC1CC1
inactive: Potency [1] | Potency [2] | Potency [3] | Potency [4]

O=S(O)CO
inactive: Potency [1] | Potency [2] | Potency [3] | Potency [4]

NC1CCN(c2nc3c(cc2F)c(=O)c(C(=O)O)cn3-c2ccc(F)cc2F)C1 (stereo not drawn)
inactive: Potency [1] | Potency [2] | Potency [3] | Potency [4]

CCC[C@@H]1C[C@@H](C(=O)N[C@@H]([C@H]2O[C@H](SC)[C@H](O)[C@@H](O)[C@H]2O)[C@@H](C)O)N(C)C1
inactive: Potency [1] | Potency [2] | Potency [3] | Potency [4]

Cc1cc(=O)c2c(O)c3c(O)cc(=O)c4c3c3c(cc(O)c1c23)C(C)(C)C=4O
inactive: activity, negative = inhibition [1] 0.337% [at 23.6 µM] | activity change, negative = inhibition [2] 2.31% [at 23.6 µM] | activity change, negative = inhibition [3] 7.09% [at 23.8 µM] | activity change, negative = inhibition [4] 0.168% [at 23.6 µM]

C=CCOC(=O)COCCC(C)C
inactive: Potency [1] | Potency [2] | Potency [3] | Potency [4]

O=C(c1ccco1)N1CCNCC1
inactive: Potency [1] | Potency [2] | Potency [3] | Potency [4]

C=C(C)C(=O)NCCCN(C)C
inactive: Potency [1] | Potency [2] | Potency [3] | Potency [4]

CO[Si](OC)(c1ccccc1)c1ccccc1
inactive: Potency [1] | Potency [2] | Potency [3] | Potency [4]

CCCCCCCCCCCCSC
inactive: Potency [1] | Potency [2] | Potency [3] | Potency [4]

CC1C2CC(CC2C2CCCC(O)C2)C1(C)C (stereo not drawn)
inactive: Potency [1] | Potency [2] | Potency [3] | Potency [4]

NS(=O)(=O)c1cc(C(=O)NN2C[C@H]3[C@H]4CCC(C4)[C@H]3C2)ccc1Cl
inactive: Potency [1] | Potency [2] | Potency [3] | Potency [4]

OCCCc1cccnc1
inactive: Potency [1] | Potency [2] | Potency [3] | Potency [4]

CCCCOCCCC
inactive: Potency [1] | Potency [2] | Potency [3] | Potency [4]

O=[N+]([O-])c1cccc(I)c1
inactive: Potency [1] | Potency [2] | Potency [3] | Potency [4]

FC1(F)C(F)(F)C(F)(F)C2(F)C(F)(C1(F)F)C(F)(F)C(F)(F)C1(F)C(F)(F)C(F)(F)C(F)(F)C(F)(F)C12F (stereo not drawn)
inactive: Potency [1] | Potency [2] | Potency [3] | Potency [4]
